Measured values as given in PubChem BioAssay.

Target: Tumor necrosis factor receptor superfamily member 10B (Homo sapiens) (UniProt O14763)
Assay: caspase-8 TRAIL sensitization, hit retest, confirmation, cell-based, NB7+caspase-8, with/without TRAIL, luminescence panel (AID 651596)
Conditions: NB7 neuroblastoma + caspase-8, TRAIL sensitization, luminescence viability, with TRAIL, mean of runs, at 10 µM, stronger effect = higher value; in the data active = activity above about 50%; inactive = the rest

Chain of Tumor necrosis factor receptor superfamily member 10B (Homo sapiens) (O14763 whole entry, looked up): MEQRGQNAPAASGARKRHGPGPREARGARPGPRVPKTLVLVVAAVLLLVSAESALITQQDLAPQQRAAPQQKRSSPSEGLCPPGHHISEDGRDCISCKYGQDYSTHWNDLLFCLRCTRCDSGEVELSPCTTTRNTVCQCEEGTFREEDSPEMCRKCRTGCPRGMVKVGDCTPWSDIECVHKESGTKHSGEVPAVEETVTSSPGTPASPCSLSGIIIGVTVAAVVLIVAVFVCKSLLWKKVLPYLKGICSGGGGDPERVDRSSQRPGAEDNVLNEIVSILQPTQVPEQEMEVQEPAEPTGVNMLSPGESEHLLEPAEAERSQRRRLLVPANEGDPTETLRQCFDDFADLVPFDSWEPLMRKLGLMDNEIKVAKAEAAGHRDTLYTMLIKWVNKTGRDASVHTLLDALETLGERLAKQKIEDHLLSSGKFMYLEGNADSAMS

Row | Structure (SMILES) | activity
1 | Cc1cccc2sc(NNC(=O)c3cc(-c4cccs4)nc4ccccc34)nc12 | 25.2%
2 | C#Cc1ccc(NC(=O)C2(C)CCN2C(=O)c2ccccc2CCc2ccccc2)cc1 (stereo not given) | 91.2%
3 | CN(C)c1ccc(-c2nc3ccccc3c(=O)[nH]2)cc1 | 91.9%
4 | Brc1nc(-c2ccccc2)nc(-c2ccccc2)c1Br | 98.9%
5 | CCOc1ccc(OCc2cccc(C(=O)N3CCOCC3)c2)cc1 | 58.8%
6 | CCCc1ccc(-c2cc(C(=O)N/N=C/c3ccc([N+](=O)[O-])o3)c3ccccc3n2)cc1 | 91.6%
7 | O=C(NC(=S)Nc1nc2ccccc2s1)c1ccco1 | 77.7%
8 | Cc1ccc(CN=c2c([N+](=O)[O-])nn(-c3cccc(C)c3)n2O)cc1 | 16.2%
9 | Cc1cc2ncc(-c3ncc(C(F)(F)F)cc3Cl)cn2n1 | 45.7%
10 | Cc1cc(C(=O)Cn2nnc3ccccc3c2=O)c(C)n1Cc1cccs1 | 65.1%
11 | COc1ccc(-c2cc(-c3ccccc3)c(C#N)c(S(C)=O)n2)cc1 (stereo not given) | 95.2%
12 | Cc1ccc(-c2nc(NC(=O)c3nn(C)cc3[N+](=O)[O-])sc2C)cc1C | 98.1%
13 | CC(C)(C)OC(=O)NCCCC[C@H](NC(=O)c1nc[nH]c1C(=O)NC(c1ccccc1)c1ccccc1)C(=O)OC(C)(C)C | 67%
14 | COc1ccc(C(=O)Nc2ccccc2C(=O)N/N=C/c2ccccn2)cc1OC | 80.7%
15 | Cc1nc2nc(C)n(CCN3CCOCC3)c(=O)c2c(-c2cccc([N+](=O)[O-])c2)c1C(=O)CCCCCCCCCCN1CCC(c2ccccc2)(c2ccccc2)CC1 | 92.6%
16 | CCCCc1ccc(NC(=O)c2ccc(N(C)S(C)(=O)=O)cc2)cc1 | 25.8%
17 | COc1ccc(C2NN=C(c3ccc(C)cc3)S2)cc1 (stereo not given) | 51.8%
18 | C/C(=N\NC(=O)c1ccc(O)cc1)c1cccc(NC(=O)c2ccccc2C)c1 | 59.9%
19 | CCC(C(=O)O/N=C(\N)c1ccccc1)c1ccccc1 (stereo not given) | 81.9%
20 | Cc1ccc(C(=O)Nc2ncc3c(Cl)cccc3n2)cc1 | 91.5%

Row | Structure (SMILES) | activity
21 | Cc1ccc(-c2cc(-c3ccccc3)no2)c(O)c1 | 71.8%
22 | C=CCn1c2ccccc2c(=O)c2cc(C#CC3(O)CCCCC3)ccc21 | 83.7%
23 | COc1ccc(/C=N/OC(=O)Nc2ccccc2OC)cc1 | 56.9%
24 | CC(=O)Nc1sc2c(c1-c1nc3ccccc3s1)CN(C(C)C)CC2 | 38%
25 | CS(=O)(=O)c1ccc2nc(NC(=O)c3cccc([N+](=O)[O-])c3)sc2c1 | 69.4%
26 | CCOc1ccc(C(=O)N/N=C/c2ccccc2[N+](=O)[O-])cc1 | 68%
27 | COc1ccc(C(=O)Nc2ccc3[nH]ccc3c2)cc1 | 95.1%
28 | CCOc1ccc2nc(NC(=O)CN3CCC(n4nnc5cc(C(F)(F)F)ccc54)CC3)sc2c1 | 69%
29 | Cc1ccn(-c2ccc(NC(=O)c3cccs3)cc2)n1 | 59.7%
30 | COc1ccc(C(=O)Nc2ccc3ccccc3c2)cc1 | 76.8%
31 | CCOc1cccc(C(=O)Nc2ccc3[nH]ncc3c2)c1 | 61%
32 | CC(=O)Oc1ccc(/C=N\NC(=O)c2cc3c(ccc4ccccc43)o2)cc1 | 64.6%
33 | O=C(/C=C/NNC(=O)c1ccccc1)c1ccc([N+](=O)[O-])cc1 | 21.4%
34 | COc1ccc(Cn2c(SCc3ccccc3C)nc3cc(OC)c(OC)cc3c2=N)cc1 | 72.7%
35 | O=C(/C=C/Nc1ccccc1F)c1ccc(Br)cc1 | 62.2%
36 | CCn1cc(/C=C/C(=O)c2ccc(O)cc2)c(C)n1 | 63.8%
37 | CN(C)CCCN(C(=O)c1ccc(S(=O)(=O)N(C)C2CCCCC2)cc1)c1nc2ccc(Br)cc2s1 | 46.2%
38 | C=CCc1ccccc1OCC(=O)N/N=C/c1ccc(OC(C)=O)cc1OC(C)=O | -0.55%
39 | O=C(/C=C/Nc1ccccc1C(F)(F)F)c1ccco1 | 97.2%
40 | CN(C(=S)NC(=O)c1ccc(Cl)cc1)C1CCCCC1 | 40.6%

System: not listed separately
Assay: as above
Conditions: NB7 neuroblastoma + caspase-8, without TRAIL, luminescence viability, without TRAIL, mean of runs, at 10 µM

Row | Structure (SMILES) | activity
41 | Cc1cccc2sc(NNC(=O)c3cc(-c4cccs4)nc4ccccc34)nc12 | 26.2%
42 | C#Cc1ccc(NC(=O)C2(C)CCN2C(=O)c2ccccc2CCc2ccccc2)cc1 (stereo not given) | 95.9%
43 | CN(C)c1ccc(-c2nc3ccccc3c(=O)[nH]2)cc1 | 92.5%
44 | Brc1nc(-c2ccccc2)nc(-c2ccccc2)c1Br | 99.2%
45 | CCOc1ccc(OCc2cccc(C(=O)N3CCOCC3)c2)cc1 | 55.5%
46 | CCCc1ccc(-c2cc(C(=O)N/N=C/c3ccc([N+](=O)[O-])o3)c3ccccc3n2)cc1 | 93.3%
47 | O=C(NC(=S)Nc1nc2ccccc2s1)c1ccco1 | 64.4%
48 | Cc1ccc(CN=c2c([N+](=O)[O-])nn(-c3cccc(C)c3)n2O)cc1 | 24.7%
49 | Cc1cc2ncc(-c3ncc(C(F)(F)F)cc3Cl)cn2n1 | 41.9%
50 | Cc1cc(C(=O)Cn2nnc3ccccc3c2=O)c(C)n1Cc1cccs1 | 58.3%
51 | COc1ccc(-c2cc(-c3ccccc3)c(C#N)c(S(C)=O)n2)cc1 (stereo not given) | 99.2%
52 | Cc1ccc(-c2nc(NC(=O)c3nn(C)cc3[N+](=O)[O-])sc2C)cc1C | 99.1%
53 | CC(C)(C)OC(=O)NCCCC[C@H](NC(=O)c1nc[nH]c1C(=O)NC(c1ccccc1)c1ccccc1)C(=O)OC(C)(C)C | 23.8%
54 | COc1ccc(C(=O)Nc2ccccc2C(=O)N/N=C/c2ccccn2)cc1OC | 59.5%
55 | Cc1nc2nc(C)n(CCN3CCOCC3)c(=O)c2c(-c2cccc([N+](=O)[O-])c2)c1C(=O)CCCCCCCCCCN1CCC(c2ccccc2)(c2ccccc2)CC1 | 89.9%
56 | CCCCc1ccc(NC(=O)c2ccc(N(C)S(C)(=O)=O)cc2)cc1 | 19.9%
57 | COc1ccc(C2NN=C(c3ccc(C)cc3)S2)cc1 (stereo not given) | 42.1%
58 | C/C(=N\NC(=O)c1ccc(O)cc1)c1cccc(NC(=O)c2ccccc2C)c1 | 61.3%
59 | CCC(C(=O)O/N=C(\N)c1ccccc1)c1ccccc1 (stereo not given) | 81.6%
60 | Cc1ccc(C(=O)Nc2ncc3c(Cl)cccc3n2)cc1 | 89%

Row | Structure (SMILES) | activity
61 | Cc1ccc(-c2cc(-c3ccccc3)no2)c(O)c1 | 60.2%
62 | C=CCn1c2ccccc2c(=O)c2cc(C#CC3(O)CCCCC3)ccc21 | 79.7%
63 | COc1ccc(/C=N/OC(=O)Nc2ccccc2OC)cc1 | 63.3%
64 | CC(=O)Nc1sc2c(c1-c1nc3ccccc3s1)CN(C(C)C)CC2 | 73.8%
65 | CS(=O)(=O)c1ccc2nc(NC(=O)c3cccc([N+](=O)[O-])c3)sc2c1 | 71.3%
66 | CCOc1ccc(C(=O)N/N=C/c2ccccc2[N+](=O)[O-])cc1 | 62.8%
67 | COc1ccc(C(=O)Nc2ccc3[nH]ccc3c2)cc1 | 95.3%
68 | CCOc1ccc2nc(NC(=O)CN3CCC(n4nnc5cc(C(F)(F)F)ccc54)CC3)sc2c1 | 66.9%
69 | Cc1ccn(-c2ccc(NC(=O)c3cccs3)cc2)n1 | 65.7%
70 | COc1ccc(C(=O)Nc2ccc3ccccc3c2)cc1 | 74.5%
71 | CCOc1cccc(C(=O)Nc2ccc3[nH]ncc3c2)c1 | 67%
72 | CC(=O)Oc1ccc(/C=N\NC(=O)c2cc3c(ccc4ccccc43)o2)cc1 | 67.7%
73 | O=C(/C=C/NNC(=O)c1ccccc1)c1ccc([N+](=O)[O-])cc1 | 20%
74 | COc1ccc(Cn2c(SCc3ccccc3C)nc3cc(OC)c(OC)cc3c2=N)cc1 | 90.9%
75 | O=C(/C=C/Nc1ccccc1F)c1ccc(Br)cc1 | 59.5%
76 | CCn1cc(/C=C/C(=O)c2ccc(O)cc2)c(C)n1 | 57.5%
77 | CN(C)CCCN(C(=O)c1ccc(S(=O)(=O)N(C)C2CCCCC2)cc1)c1nc2ccc(Br)cc2s1 | 45%
78 | C=CCc1ccccc1OCC(=O)N/N=C/c1ccc(OC(C)=O)cc1OC(C)=O | 27.2%
79 | O=C(/C=C/Nc1ccccc1C(F)(F)F)c1ccco1 | 99.3%
80 | CN(C(=S)NC(=O)c1ccc(Cl)cc1)C1CCCCC1 | 60%
